Measurements published in PubChem BioAssay (Tox21).
Records with an inconclusive call do not appear. The source made the active and inactive calls. Unless noted, calls follow the shape of the full dose curve.

Columns and labels:
[1] = Nuclear factor erythroid 2-related factor 2/antioxidant responsive element (Nrf2/ARE) small molecule agonists: luciferase reporter gene qHTS assay in human keratinocytes (AID 1919969); also: nearly all actives have a fitted effect of over 35% in size; also: potency is read from the fitted curve at half-maximal effect
[2] = biological target: Gonadotropin-releasing hormone receptor (Homo sapiens) (UniProt P30968); experiment: Human gonadotropin-releasing hormone receptor (GnRHR) small molecule agonists, calcium flux assay in GnRHR-HEK293 cells (AID 1920063); also: nearly all actives have a fitted effect of over 35% in size
Gonadotropin-releasing hormone receptor (Homo sapiens), sequence (P30968 whole entry, looked up): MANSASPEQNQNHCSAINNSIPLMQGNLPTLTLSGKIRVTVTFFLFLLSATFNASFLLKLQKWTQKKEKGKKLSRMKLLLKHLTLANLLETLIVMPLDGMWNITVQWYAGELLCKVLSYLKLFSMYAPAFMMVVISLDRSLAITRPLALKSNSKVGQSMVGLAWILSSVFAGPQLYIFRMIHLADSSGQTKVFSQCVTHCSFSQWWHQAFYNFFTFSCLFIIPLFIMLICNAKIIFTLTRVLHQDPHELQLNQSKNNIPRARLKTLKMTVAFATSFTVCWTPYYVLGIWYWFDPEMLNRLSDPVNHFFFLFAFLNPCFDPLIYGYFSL
How it was run: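 We seeded human GnRHR-expressing HEK293 cells for 18 hours, loaded them with calcium dye for an hour at 37 C, added test compounds, and recorded fluorescence intensity kinetically for three minutes.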

[3] = biological target: KiSS-1 receptor (Homo sapiens) (UniProt Q969F8); experiment: Human kisspeptin (KISS1R) small molecule agonists, calcium flux assay in KISS1R-HEK293 cells (AID 1920064; active = well fitted activation curve with a large enough effect in the repeat runs)
KiSS-1 receptor (Homo sapiens), sequence (Q969F8 whole entry, looked up): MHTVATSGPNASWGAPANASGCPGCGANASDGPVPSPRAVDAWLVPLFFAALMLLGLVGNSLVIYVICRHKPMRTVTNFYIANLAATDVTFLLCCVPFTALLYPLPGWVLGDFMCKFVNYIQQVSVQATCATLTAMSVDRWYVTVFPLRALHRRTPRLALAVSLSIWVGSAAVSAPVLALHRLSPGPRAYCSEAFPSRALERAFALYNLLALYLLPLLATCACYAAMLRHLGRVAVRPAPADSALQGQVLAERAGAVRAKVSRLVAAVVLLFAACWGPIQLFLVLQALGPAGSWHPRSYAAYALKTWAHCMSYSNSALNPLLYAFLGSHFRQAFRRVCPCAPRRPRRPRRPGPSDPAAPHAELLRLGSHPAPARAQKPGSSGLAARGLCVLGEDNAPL
How it was run: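 Kinetic calcium assay, 1 s sampling over 3 min at Ex/Em 480/540, in HEK293 cells engineered with human KISS1R; compounds delivered in DMSO after 1 h dye loading.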

[4] = p53 small molecule agonists, cell-based qHTS assay with human liver microsomes (AID 1963577);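 also: p53 response element beta-lactamase reporter cells with liver microsomes plus NADPH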
How it was run: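 16 h, 37 C exposure of p53RE-bla cells to compounds with human liver microsomes and NADPH (0.5 mg/mL final each); detection via LiveBLAzer mixture, 2 h dark at room temperature.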

[5] = p53 small molecule agonists, cell-based qHTS assay with rat liver microsomes (AID 1963578)
How it was run: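 With rat liver microsomes and NADPH present (0.5 mg/mL final each), p53RE-bla cells are treated with compound for 16 h at 37 C. LiveBLAzer detection mixture is then applied for 2 h at room temperature in the dark.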

[6] = p53 small molecule agonists, cell-based qHTS assay with human liver microsomes: qHTS cell viability counter screen (AID 1963579); also: nearly all actives have a fitted effect of over 45% in size
How it was run: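 In this multiplexed counter screen, the reporter plates were subsequently treated with CellTiter-Glo so that cell viability, reflected by luminescence, could be recorded for p53RE-bla cells dosed 16 h with compounds under microsomal activation (HLM and NADPH).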

[7] = p53 small molecule agonists, cell-based qHTS assay: qHTS cell viability counter screen (AID 1963581); also: nearly all actives have a fitted effect of over 45% in size
How it was run: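 Following 5 h attachment, HCT-116 p53RE-bla cells took up compound for 16 h at 37 C; the reporter was read with B/G FRET substrate (2 h RT), and viability then via CellTiter-Glo ATP luminescence.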

[8] = p53 small molecule agonists, cell-based qHTS assay (AID 1963582; active = well fitted activation curve with a large enough effect in the signal ratio in the repeat runs, not every such curve was filed as active; the % refers to the signal ratio)
How it was run: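 In this cell-based concentration-response screen, a p53 response element drives beta-lactamase; cells received DMSO-borne compounds after 5 h culture and were incubated a further 16 h before FRET substrate development.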

[9] = biological target: 5-hydroxytryptamine receptor 2A (Homo sapiens) (UniProt P28223); experiment: 5-hydroxytryptamine receptor 2A (HTR2A) small molecule antagonists, cell-based qHTS assay (AID 1963586); also: nearly all actives have a fitted effect of over 45% in size
5-hydroxytryptamine receptor 2A (Homo sapiens), sequence (P28223 whole entry, looked up): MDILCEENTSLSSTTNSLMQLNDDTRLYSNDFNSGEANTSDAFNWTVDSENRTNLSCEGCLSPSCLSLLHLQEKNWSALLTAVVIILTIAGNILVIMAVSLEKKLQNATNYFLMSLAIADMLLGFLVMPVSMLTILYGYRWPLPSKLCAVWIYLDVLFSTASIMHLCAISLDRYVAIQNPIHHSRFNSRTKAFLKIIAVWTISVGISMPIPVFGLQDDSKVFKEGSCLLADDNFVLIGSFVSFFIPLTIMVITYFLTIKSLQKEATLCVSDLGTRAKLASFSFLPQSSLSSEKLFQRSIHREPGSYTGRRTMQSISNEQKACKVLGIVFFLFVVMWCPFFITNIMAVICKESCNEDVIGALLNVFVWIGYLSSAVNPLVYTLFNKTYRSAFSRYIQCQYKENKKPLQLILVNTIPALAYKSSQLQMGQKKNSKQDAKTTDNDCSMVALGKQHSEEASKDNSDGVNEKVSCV
How it was run: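 Antagonist-mode intracellular calcium assay: DOI (4 nM) added after 5 min compound pre-incubation at room temperature to dye-loaded HTR2A-CHO cells. Fluorescence followed for 3 min, sampled every second.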

[10] = biological target: 5-hydroxytryptamine receptor 2A (Homo sapiens) (UniProt P28223); experiment: 5-hydroxytryptamine receptor 2A (HTR2A) small molecule agonists, cell-based qHTS assay (AID 1963587); also: nearly all actives have a fitted effect of over 30% in size
How it was run: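 Kinetic calcium-flux fluorescence (2 min, 1 sec intervals) after compound addition in agonist mode. HTR2A-CHO cells were cultured 18 h, then dye-loaded 1 h at 37 C.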

[11] = biological target: Muscarinic acetylcholine receptor M1 (Homo sapiens) (UniProt P11229); experiment: Cholinergic receptor muscarinic 1 (CHRM1) small molecule antagonists, cell-based qHTS assay (AID 1963588); also: nearly all actives have a fitted effect of over 40% in size
Muscarinic acetylcholine receptor M1 (Homo sapiens), sequence (P11229 whole entry, looked up): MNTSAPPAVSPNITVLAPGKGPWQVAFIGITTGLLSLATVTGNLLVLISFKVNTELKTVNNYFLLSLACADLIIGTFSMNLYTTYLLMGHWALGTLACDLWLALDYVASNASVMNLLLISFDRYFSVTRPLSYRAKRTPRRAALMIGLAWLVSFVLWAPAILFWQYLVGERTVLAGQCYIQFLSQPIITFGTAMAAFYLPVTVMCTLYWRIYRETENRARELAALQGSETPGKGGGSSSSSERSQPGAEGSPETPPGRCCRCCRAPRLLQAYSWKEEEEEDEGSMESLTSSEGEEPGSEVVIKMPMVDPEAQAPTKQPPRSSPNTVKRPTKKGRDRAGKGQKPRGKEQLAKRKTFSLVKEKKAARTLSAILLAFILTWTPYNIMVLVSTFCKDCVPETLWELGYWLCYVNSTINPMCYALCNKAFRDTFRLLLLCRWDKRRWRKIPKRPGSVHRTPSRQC
How it was run: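 CHRM1-CHO calcium-flux assay, antagonist mode. Cells were seeded 18 h, dye-loaded 1 h at 37 C and given compound for 5 min at RT, then acetylcholine was added at 50nM. FDSS fluorescence was read 3 min; 15 concentrations, three runs.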

[12] = biological target: Muscarinic acetylcholine receptor M1 (Homo sapiens) (UniProt P11229); experiment: Cholinergic receptor muscarinic 1 (CHRM1) small molecule agonists, cell-based qHTS assay (AID 1963589); also: nearly all actives have a fitted effect of over 35% in size
How it was run: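 Measures agonist-induced intracellular calcium rise. Stable human CHRM1 CHO line, 1 h dye load at 37 C, compounds from DMSO, kinetic fluorescence read.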

[13] = cAMP Responsive Elements (CRE) small molecule agonists, cell-based qHTS assay (AID 1963590)
How it was run: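 A CRE-responsive beta-lactamase reporter in HEK 293T cells was used. Treatment ran 3 h at 37 C; detection used LiveBLAzer B/G FRET substrate for 2 h at room temperature.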

[14] = cAMP Responsive Elements (CRE) small molecule antagonists, cell-based qHTS assay (AID 1963591; active = well fitted inhibition curve with a large enough effect in the signal ratio in the repeat runs, not every such curve was filed as active; the % refers to the signal ratio)
How it was run: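 HEK293T cells carrying a CRE-driven beta-lactamase reporter receive compound and NKH477 (0.25 uM final) for 3 h. Fluorescence from LiveBLAzer B/G FRET substrate is read after 2 h at room temperature.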

[15] = biological target: Beta-2 adrenergic receptor (Homo sapiens) (UniProt P07550); experiment: Adrenergic beta2 receptor (ADRB2) small molecule antagonists, cell-based qHTS assay (AID 1963592); also: series mostly up to about 92 µM; nearly all actives have a fitted effect of over 50% in size
Beta-2 adrenergic receptor (Homo sapiens), sequence (P07550 whole entry, looked up): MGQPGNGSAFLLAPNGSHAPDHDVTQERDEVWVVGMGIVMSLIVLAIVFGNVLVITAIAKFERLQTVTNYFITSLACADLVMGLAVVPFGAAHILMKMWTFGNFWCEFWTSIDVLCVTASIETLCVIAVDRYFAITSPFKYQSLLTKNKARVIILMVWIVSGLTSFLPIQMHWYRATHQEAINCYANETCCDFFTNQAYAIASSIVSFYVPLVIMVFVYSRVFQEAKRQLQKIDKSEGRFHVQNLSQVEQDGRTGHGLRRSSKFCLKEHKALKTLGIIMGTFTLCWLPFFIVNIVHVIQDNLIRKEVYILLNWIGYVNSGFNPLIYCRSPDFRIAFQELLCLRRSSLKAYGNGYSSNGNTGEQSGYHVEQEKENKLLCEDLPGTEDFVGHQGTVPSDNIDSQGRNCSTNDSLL
How it was run: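 Cells (CHO, stable ADRB2 overexpression) incubated 18-20hr at 37C; compounds added from DMSO; agonist mix (1nM isoproterenol, 100uM IBMX, 25uM Ro-20-1724) added; 0.5hr RT; d2-cAMP and anti-cAMP-cryptate added; 1hr RT; 665/615 nm read.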

[16] = biological target: D(2) dopamine receptor (Homo sapiens) (UniProt P14416); experiment: Dopamine D2 receptor (DRD2) small molecule agonists, cell-based qHTS assay (AID 1963594); also: nearly all actives have a fitted effect of over 35% in size; also: potency is read from the fitted curve at half-maximal effect
D(2) dopamine receptor (Homo sapiens), sequence (P14416 whole entry, looked up): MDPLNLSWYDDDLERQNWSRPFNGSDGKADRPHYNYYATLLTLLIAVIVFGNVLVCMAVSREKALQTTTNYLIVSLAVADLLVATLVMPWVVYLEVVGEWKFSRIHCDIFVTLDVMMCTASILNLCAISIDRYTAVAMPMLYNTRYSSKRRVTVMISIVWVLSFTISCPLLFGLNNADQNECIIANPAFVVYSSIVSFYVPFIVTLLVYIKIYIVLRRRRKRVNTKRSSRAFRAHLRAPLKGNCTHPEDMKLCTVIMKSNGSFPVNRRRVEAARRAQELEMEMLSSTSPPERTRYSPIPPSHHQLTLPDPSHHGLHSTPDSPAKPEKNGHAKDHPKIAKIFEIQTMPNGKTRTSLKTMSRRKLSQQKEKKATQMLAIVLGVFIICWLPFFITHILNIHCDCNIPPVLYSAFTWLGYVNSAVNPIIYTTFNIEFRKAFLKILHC
How it was run: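 cAMP accumulation in DRD2-HEK293 cells measured by HTRF after 1 h detection; compounds added 10 min before NKH477 (200nM […]) forskolin-analogue stimulation, 30 min at room temperature, with Ro20-1724 present at 0.1 mM final.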

[17] = biological target: D(2) dopamine receptor (Homo sapiens) (UniProt P14416); experiment: Dopamine D2 receptor (DRD2) small molecule antagonists, cell-based qHTS assay (AID 1963595; active = well fitted inhibition curve with a large enough effect in the signal ratio in the repeat runs, with a control signal flat; the % refers to the signal ratio)
How it was run: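 Human DRD2 antagonist qHTS measuring cAMP by HTRF. The cells are exposed to compound for 10 min, then to NKH477 (200 nM) and quinpirole (12 nM) for 30 min at RT, with Ro20-1724 (0.1 mM) present throughout.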

[18] = G protein-coupled receptor (GPCR) small molecule agonists, calcium flux assay: HEK293 wild type cell line counter screen (AID 1920065)
How it was run: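 Calcium-sensitive dye, loaded 1 h at 37 C into cells cultured 18 h, reports compound-evoked calcium release as fluorescence (Ex/Em 480/540), measured over 3 min. Agonist mode; 15-point titrations, triplicate.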

[19] = p53 small molecule agonists, cell-based qHTS assay with rat liver microsomes: qHTS cell viability counter screen (AID 1963580); also: nearly all actives have a fitted effect of over 45% in size
How it was run: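 HCT-116 p53RE-bla, 4,000 cells/well, 5 h pre-incubation; cpd + rat liver microsomes 0.5 mg/mL + NADPH 0.5 mg/mL (final); 16 h, 37 C; CellTiter-Glo, 30 min RT; luminescence.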

[20] = biological target: Beta-2 adrenergic receptor (Homo sapiens) (UniProt P07550); experiment: Adrenergic beta2 receptor (ADRB2) small molecule agonists, cell-based qHTS assay (AID 1963593);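 also: CHO cells stably overexpressing human ADRB2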
How it was run: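 CHO cells stably over-expressing ADRB2 were plated overnight at 37C, then dosed with compounds plus a stimulation mix containing 100uM IBMX and 25uM Ro-20-1724 for 0.5hr at room temperature. cAMP was measured by HTRF competition, 1hr.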
% is scaled to controls: 0 for no effect and ±100 for the full control effect.

CCCCCCCCCCCCCCN(C)C
inactive: activity, positive = activation [1] 2.64% [at 19 µM] | activity change [2] -0.071% [at 11.8 µM, active compounds read high] | activation [3] 2.68% [at 15.8 µM] | activation [4] -0.299% [at 13.5 µM] | activation [5] -1.12% [at 13.6 µM] | activity change, negative = cytotoxicity [6] 6.35% [at 13.5 µM] | activity change, negative = cytotoxicity [7] 1.73% [at 13.5 µM] | activation [8] -0.74% [at 13.5 µM] | activity, negative = inhibition [9] 2.96% [at 12.7 µM] | activation [10] 12% [at 15.9 µM] | activity, negative = inhibition [11] 5.47% [at 12.6 µM] | activation [12] 0.401% [at 15.8 µM] | activation [13] -0.847% [at 19 µM] | activity change, negative = inhibition [14] -9.63% [at 18.9 µM] | activity change, negative = inhibition [15] -1.54% [at 19 µM] | activation [16] 0.215% [at 19 µM] | activity change, negative = inhibition [17] -0.238% [at 18.9 µM]

Cc1c(N)cccc1[N+](=O)[O-]
inactive: Potency [2] | outcome [3] | outcome [18] | Potency [4] | Potency [5] | Potency [6] | Potency [19] | Potency [7] | Potency [8] | Potency [10] | Potency [11] | Potency [13] | Potency [15] | Potency [16] | Potency [17]

COc1ccccc1OCC(O)COC(N)=O (configuration not stated)
inactive: Potency [2] | outcome [3] | outcome [18] | Potency [4] | Potency [5] | Potency [6] | Potency [19] | Potency [7] | Potency [8] | Potency [13] | Potency [14] | Potency [15] | Potency [20] | Potency [16] | Potency [17]

CCO[Si](CC)(OCC)OCC
inactive: Potency [1] | Potency [2] | outcome [18] | Potency [4] | Potency [5] | Potency [6] | Potency [19] | Potency [8] | Potency [9] | Potency [10] | Potency [11] | Potency [12] | Potency [13] | Potency [14] | Potency [15] | Potency [20] | Potency [16] | Potency [17]

SC1CCCCC1
inactive: Potency [1] | Potency [2] | outcome [3] | Potency [4] | Potency [5] | Potency [19] | Potency [7] | Potency [8] | Potency [9] | Potency [10] | Potency [12] | Potency [13] | Potency [14] | Potency [15] | Potency [16] | Potency [17]

CCOC(=O)[C@H](C)O
inactive: Potency [1] | outcome [3] | outcome [18] | Potency [4] | Potency [5] | Potency [6] | Potency [19] | Potency [7] | Potency [8] | Potency [9] | Potency [10] | Potency [11] | Potency [12] | Potency [13] | Potency [14] | Potency [15] | Potency [16] | Potency [17]

O=[N+]([O-])c1cc(Cl)c(Cl)c(Cl)c1Cl
inactive: Potency [2] | outcome [3] | outcome [18] | Potency [5] | Potency [6] | Potency [7] | Potency [8] | Potency [10] | Potency [11] | Potency [12] | Potency [14] | Potency [15] | Potency [16] | Potency [17]
active: Potency [1] 48.4 µM

CC(CCc1ccccc1)NCC(O)c1ccc(O)c(C(N)=O)c1 (configuration not stated)
active: Potency [16] 3.31 µM
inactive: Potency [1] | Potency [2] | outcome [18] | Potency [4] | Potency [5] | Potency [6] | Potency [19] | Potency [14]

Cc1nc(C)nc(N2C[C@@H](C)N(c3ccnc([C@@H](C)O)n3)[C@@H](C)C2)n1
inactive: Potency [1] | outcome [3] | outcome [18] | Potency [4] | Potency [5] | Potency [19] | Potency [7] | Potency [8] | Potency [9] | Potency [10] | Potency [12] | Potency [15] | Potency [16] | Potency [17]
